These results are taken from the OligoGym collection.
Note: reference of the scale not given here.

For one experiment, the target named is TMEM218. As to the kind of experiment: pooled miR-30 sensor sort-seq; sequence = guide strand. To be noted: shRNA.
AAAAGCAACAGAACTGATGTGA: the sensor-assay potency score (higher = more potent) came out at 0.455.
Same read-out and setting: the same measure for AATCTTAACTTCCACTTCTGGG: -0.603.
TAACTTCCACTTCTGGGGCTGG: the sensor-assay potency score (higher = more potent) was -0.428.
ATCCACAATCTTAACTTCCACT registered a sensor-assay potency score (higher = more potent) of -0.762.
ATCTTAACTTCCACTTCTGGGG came in with a sensor-assay potency score (higher = more potent) of -0.795.
Still for that read-out and setting: the same measure for AAAGCCAGCAGGACATAGCGGC: -0.627.
For TGTGATGATCACAGCACCGAAG, the sensor-assay potency score (higher = more potent) is -0.957.
The same measure, in the same setting: the figure for TTAACTTCCACTTCTGGGGCTG is 0.528; for ATGTGATGATCACAGCACCGAA it is -1.69; for AACATAATGGATTAAAACCAAG it is -1.68.
Same read-out and setting: the same measure for AAAAAAATGACAGAGAACCTCG: 0.153.

A further experiment addresses TMEM229B. The description is as above. The note with it: shRNA.
For the sequence TTGCGGATGATGAACTGCTCCA, the sensor-assay potency score (higher = more potent) was -0.427.
Take TCCTTGTCGAAGCGGAGGCGGA: the sensor-assay potency score (higher = more potent) was -1.59.
Still for that read-out and setting: the figure for TCACCTCGCAGAAGTAGCCGTG is -0.46; for TCCACGATGAGGATGGAGGTGC it is -1.19; for ATCACCTCGCAGAAGTAGCCGT it is -0.867.
Same read-out and setting: the figure for TGAAGTCAAAGTCGAACTGGGA is -0.249; for AACTCCCACAGGTAGGTCCAGA it is -1.06.
In turn, TCGAACTGGGAGTAGTCCCAGG gave a sensor-assay potency score (higher = more potent) of -0.884.
In turn, TCAGCGTCCTTGTCGAAGCGGA displayed a sensor-assay potency score (higher = more potent) of -0.896.
On the same count and under the same terms, the same measure for ATGGCATACAGGTACCAGCGGG: -1.1.
Same read-out and setting: the same measure for AAGTTCACCACGAACTCCCAGG: -0.691.
Still for that read-out and setting: the figure for TGGCATACAGGTACCAGCGGGA is -0.837.

The next experiment has as its target TMEM22. The experiment is described as above. To be noted: shRNA.
With TATAACACAAAAGACATTCATA, the sensor-assay potency score (higher = more potent) is -0.457.
The same measure, in the same setting: the figure for TTCACCATCACTGTGTTGGGAT is 0.611.
In the case of TAGTATTTCCTGGTAGTCCTGC, the sensor-assay potency score (higher = more potent) was -0.0251.
In turn, TTTCTTTGGATTTTCCTCCATA showed a sensor-assay potency score (higher = more potent) of -0.74.
TTGTCCAATCTCATTGATCATT gave a sensor-assay potency score (higher = more potent) of -1.19.
Same read-out and setting: the same measure for TAACACACAACTAACACAGATA: -0.611; for TAAAAGAAGAGTCGTAATCTGT: -0.127.
The same measure, in the same setting: the same measure for TTGATCATTGGGTCTTCTGTTG: -0.772; for TTTTTTTCTGCAAAGCTCTGGA: 0.243; for TTAACAAAGAATTGTCTTCATC: -1.39.
On the same count and under the same terms, the figure for ATTGTCTTCATCAACAATGTTT is -0.906.

Another experiment addresses TMEM231. The description is as above. To be noted: shRNA.
For the sequence TTAAAATGTAACATGTCCGTCT, the sensor-assay potency score (higher = more potent) is 0.405.
Still for that read-out and setting: the figure for TAATCGATAGGAGAAAGTCAGG is -1.54; for TTACCATCTCCCAGAATCCTGG it is -0.723.
Still for that read-out and setting: the figure for TAGCATTAATCACAAATGGAGC is -1.05.
The same measure, in the same setting: the same measure for TAAGAAATGACTTCCACAGGGT: 0.705; for TTCTTCTCTAGTCGAAACGAGC: -1.58.
